Inconclusive results are not listed. Active and inactive are the calls of the source. Calls follow the shape of the dose curve; as a rule, active = well fitted activation curve with a large enough effect in the signal ratio, with a control signal flat; inconclusive = small, poorly fitted or top-dose-only effect, or a change in a side signal; inactive = flat fitted curve, though single readings scatter; the % refers to the signal ratio.
Biological target: Thyrotropin receptor (Homo sapiens) (UniProt P16473)
Sequence (P16473 whole entry, looked up): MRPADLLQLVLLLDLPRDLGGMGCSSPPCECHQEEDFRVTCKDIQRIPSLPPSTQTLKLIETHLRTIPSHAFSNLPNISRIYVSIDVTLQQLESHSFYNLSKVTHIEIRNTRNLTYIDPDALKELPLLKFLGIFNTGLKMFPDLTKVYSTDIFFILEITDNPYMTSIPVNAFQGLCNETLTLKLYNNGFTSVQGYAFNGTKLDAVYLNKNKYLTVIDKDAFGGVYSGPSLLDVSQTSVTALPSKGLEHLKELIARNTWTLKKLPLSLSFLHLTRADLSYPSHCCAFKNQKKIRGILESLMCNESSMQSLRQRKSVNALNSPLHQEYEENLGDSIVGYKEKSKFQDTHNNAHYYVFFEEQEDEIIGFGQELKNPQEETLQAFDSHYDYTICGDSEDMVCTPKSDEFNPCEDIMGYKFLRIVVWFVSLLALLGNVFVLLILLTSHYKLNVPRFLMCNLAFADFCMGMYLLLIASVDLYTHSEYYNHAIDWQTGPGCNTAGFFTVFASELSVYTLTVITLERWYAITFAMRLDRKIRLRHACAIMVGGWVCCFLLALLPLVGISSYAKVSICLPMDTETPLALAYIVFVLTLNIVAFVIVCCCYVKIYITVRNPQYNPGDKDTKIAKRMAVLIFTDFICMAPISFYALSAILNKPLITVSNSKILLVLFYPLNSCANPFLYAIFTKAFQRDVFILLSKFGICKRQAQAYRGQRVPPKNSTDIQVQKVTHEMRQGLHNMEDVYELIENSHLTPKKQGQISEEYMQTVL
Experiment: Secondary Concentration-Response Assay for Agonists of the Thyroid Stimulating Hormone Receptor: HTRF Activity Detection;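 as to activation: HEK 293 cells stably expressing human TSHR with RO 20-1724 phosphodiesterase inhibitor; % of control where 0% means no effect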
Conditions: HEK293-TSHR cells, cAMP HTRF ratio, 30 min; series mostly up to 91.7 µM
Excerpt: NIH Chemical Genomics Center [NCGC]
NIH Molecular Libraries Screening Centers Network [MLSCN]
PI Name: Dr. Marvin Gershengorn, NIH
Confirmation of Thyroid Stimulating Hormone Receptor Agonists
TSH is an alpha/beta heterodimeric glycoprotein hormone secreted from the anterior pituitary gland which belongs to the glycoprotein hormone family. The actions of TSH are mediated by a seven-transmembrane receptor, which upon TSH binding couples preferentially to the G-alpha (s) protein (Gs), resulting in activation of adenylate cyclase and increase in cyclic adenosine 3', 5' monophosphate (cAMP). The TSH receptor (THSR) is mainly expressed in thyroid follicular cells and regulates their growth and function. Recombinant TSH is used to activate TSHR in patients with thyroid cancer receiving thyroid hormone suppression therapy and to screen for residual tumor after surgery, but it is expensive and must be administered intramuscularly. An orally active small molecule TSHR agonist would serve as an invaluable research tool for studying TSHR pharmacology and physiology, and would have multiple advantages in therapeutic settings. However, no selective small molecule agonist of the TSH receptor exists, and no small molecule screen for TSHR agonists has ever been reported.
A confirmatory assay of putative TSHR agonists was conducted on a different TSHR transfected HEK 293 cell line, using an orthogonal detection technology to measure cAMP stimulation: antibody-based Homogeneous Time Resolved Fluorescence (HTRF).
NCGC Assay Protocol Summary:
Homogeneous Time Resolved Fluorescence (HTRF) cAMP Assay. HEK 293 cells stably transfected with a vector containing the TSHR and maintained under hygromycin selection were obtained from the laboratory of Dr. Marvin Gershengorn. Compounds were assayed using a HTRF cAMP detection kit (Cisbio) on the TSHR transfected cell line. Briefly, 750 cells were plated in 2.5 ul/well of complete media (DMEM containing 10 % FCS, and 100 uM RO 20-1724) in 1536 well solid bottom white plates and 23 nl/well compound in DMSO solution or controls was added. Following 30 minute incubation at room temperature, 2.5 ul/well of labeled d2 cAMP and 2.5 ul/well of anti-cAMP antibody (both diluted 1:20 in lysis buffer) were added to each well using a flying reagent dispenser (Aurora Discovery, San Diego) . Plates were measured using the Envision plate reader (PerkinElmer, Boston, MA) with excitation at 330 nm and emissions of 615 nm and 660 nm.
Keywords: Thyroid-stimulating hormone TSH, TSHR, TSHR agonist, quantitative high throughput screening, qHTS, HTS, probe identification, CNG, cAMP, cyclic nucleotide gated ion channel PubChem
Potency is read from the fitted curve at half-maximal effect.

Potency, active:
COc1ccc(C(=O)N(Cc2ccccc2)Cc2cccs2)c(O)c1 28.2 µM, COc1ccc(C2Nc3ccccc3C(=O)N2Cc2cccc(-c3ccccc3)c2)cc1COc1ccc(NC(C)=O)cc1 (stereo not given) 2.24 µM, COc1ccc(C2Nc3ccccc3C(=O)N2CCc2ccccc2)cc1COc1ccc(NC(C)=O)cc1 (stereo not given) 7.94 µM, COc1ccc(C2Nc3ccc(NC(C)=O)cc3C(=O)N2Cc2cccc(Cl)c2)cc1COc1ccc(NC(C)=O)cc1 (stereo not given) 7.94 µM, COc1ccc(C(=O)N(Cc2ccccc2)Cc2ccccc2)c(O)c1 25.1 µM, COc1ccc(CN(Cc2ccccc2)C(=O)c2ccccc2)cc1COc1ccc(NC(C)=O)cc1 8.91 µM

Potency, inactive:
COc1ccc(CN(Cc2ccccc2)C(=O)c2ccno2)cc1COc1ccc(NC(C)=O)cc1, COc1ccc(C2Nc3ccccc3C(=O)N2CC(C)(C)C)cc1COc1ccc(NC(C)=O)cc1 (stereo not given), COc1ccc(C2Nc3ccccc3C(=O)N2c2ccccc2)cc1Cn1cc([N+](=O)[O-])cn1 (stereo not given), CCOc1cc(C2Nc3ccccc3C(=O)N2c2ccccc2)c(Br)cc1OCC(=O)O (stereo not given), COc1ccc(-c2nc3ccccc3n2Cc2ccccc2)cc1COc1ccc(NC(C)=O)cc1, COc1ccc(/C=N/NC(=O)c2ccn[nH]2)cc1COc1ccc(F)cc1, COc1ccc(CN(Cc2ccccc2)C(=O)c2ccccc2O)cc1, COc1ccc(C2Nc3ccccc3C(=O)N2Cc2ccccc2)cc1COc1ccc([N+](=O)[O-])cc1 (stereo not given), O=C1c2ccccc2NC(c2ccccc2OCc2ccccc2)N1Cc1ccco1 (stereo not given), COc1ccc(C2Nc3ccccc3C(=O)N2Cc2ccco2)cc1COc1ccc([N+](=O)[O-])c(C)c1 (stereo not given), COc1ccc(N2C(=O)c3ccccc3NC2c2ccc(OC)c(Cn3nnc4ccccc43)c2)cc1 (stereo not given), COc1cc(C2Nc3ccccc3C(=O)N2c2ccc(Cl)cc2)c(Cl)cc1OCC(=O)O (stereo not given), CC(C)Oc1ccccc1C1Nc2ccccc2C(=O)N1c1ccc2c(c1)OCCO2 (stereo not given), COc1ccc2c(c1)C1(Nc3ccccc3C(=O)N1c1ccccc1)C(=O)N2 (stereo not given), COc1ccc(C2Nc3ccccc3C(=O)N2Cc2ccccc2)cc1COc1cccc(Cl)c1 (stereo not given), Cc1sc2ncn(/N=C/c3cn(-c4ccccc4)nc3-c3ccccc3)c(=O)c2c1C, COc1ccc(C2Nc3ccccc3C(=O)N2Cc2ccccc2)cc1COc1ccccc1F (stereo not given), CN1C(=O)c2ccccc2N(C)C1c1ccc2c(c1)OCO2 (stereo not given), COc1ccc(C(=O)O)cc1COc1ccc(NC(C)=O)cc1, CC(=O)Nc1cccc(OCc2cccc(C3Nc4ccccc4C(=O)N3Cc3ccco3)c2)c1 (stereo not given), O=C1C2C3CCCC3=C3CCCC3C2C(=O)N1c1cccc(Cl)c1 (stereo not given), COc1ccc(C2Nc3ccccc3C(=O)N2Cc2ccco2)cc1COc1cccc(NC(C)=O)c1 (stereo not given), O=C1c2ccccc2NC(c2ccc3c(c2)OCCO3)N1c1ccc2c(c1)OCCO2 (stereo not given), COc1ccc(C2Nc3ccccc3C(=O)N2c2ccccc2)cc1CSc1ccccn1 (stereo not given)

activation, inactive:
COc1cc(OC)cc(C(=O)N2c3ccc(F)cc3CCC2C)c1 (stereo not given) -0.327% [at 0.00035 µM], Cc1nn(C)c(C)c1S(=O)(=O)N(CC(=O)Nc1nccs1)c1ccc(C(C)C)cc1 0.117% [at 0.00035 µM], CCCS(=O)(=O)N1CCN(C(=O)c2ccc(-c3ccccc3)cc2)CC1 0.323% [at 0.00035 µM], CC1(C)CC(=O)C2=C(C1)OC(N)=C(C#N)C2CCc1ccccc1 (stereo not given) -0.482% [at 0.00035 µM], Cc1occc1-c1nnc(SCC(=O)NCc2ccc3c(c2)OCO3)n1CC(C)C 0.411% [at 0.00035 µM], Cc1ccc(S(=O)(=O)N2CCC(C(=O)NCCCN3CCCCCC3)CC2)cc1 0.566% [at 0.00035 µM], CC1(C)CC2CC(C)(CN2S(=O)(=O)c2ccc(N)cc2)C1 (stereo not given) -0.162% [at 0.00035 µM], Cc1occc1-c1nnc(SCC(=O)NCc2ccco2)n1CC(C)C 0.131% [at 0.00035 µM], CCS(=O)(=O)N1CCN(C(C)CCc2ccccc2)CC1 (stereo not given) 0.972% [at 0.00035 µM], CC(=O)N1CCCc2cc(S(=O)(=O)N(CC(C)C)CC(C)C)ccc21 -0.0207% [at 0.00035 µM]

Reference: PubChem BioAssay AID933 (National Center for Advancing Translational Sciences (NCATS), 2009)
